# Hits are enriched below; roughly 4% of the tested compounds scored in any of these assays.
# Shn3 inh set2: reduction of Shn3 3'UTR firefly luciferase signal, primary screen, Schnurri-3 inhibitor project, cell-based, Clone20 osteoblasts, set 2 | Clone20 osteoblast Shn3 3'UTR firefly luciferase, 24 h | inhibition, % at 12.5 µM | 360,000 tested, 0.52% active | AID 588674, 2011;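 active = mean inhibition of at least 75% with every replicate also reaching 75%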;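 note: 0% = median of neutral control wells and 100% = pilot-screen positive control compound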
# Beta cell apopt: inhibitors of cytokine-induced beta cell apoptosis, primary screen, luminescence | INS-1E cytokine-induced death, ATP luminescence, 48 h; percent of positive-control rescue, neutral wells zero | protection from apoptosis, % (concentration not given with the values) | 300,000 tested, 0.8% active | AID 435005, 2010;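 active = Every replicate reaches about 75%, or at least half do and their mean reaches it too, limit read from the data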;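 note: 0% = cytokine-treated negative control wells and 100% = positive control rescue; higher means more ATP so stronger rescue from cytokine killing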
# PAX8 reporter: inhibitors of PAX8-driven TPO luciferase reporter, primary screen, RMG-I cells, single concentration. SteadyGlo, 24 h. inhibition, % at 12.6 µM. 360,000 tested, 1.2% active;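 active = mean replicate inhibition at least 60% with every replicate also reaching 60%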;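 note: luciferase light reporting Pax8 driven TPO promoter activity; plate controls were median of neutral control wells for no effect and mitoxantrone controls for full effect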
# Gli-Sufu block: Gli-Sufu pathway antagonists, primary screen, luciferase luminescence, Sufu-KO-LIGHT cells, uHTS. Sufu-KO-LIGHT fibroblasts, Gli luciferase reporter luminescence. inhibition, % at 5 µM. 340,000 tested, 0.74% active. AID 588413, 2011;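 active = inhibition above about 55%, limit read from the data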;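 note: 0% = DMSO-treated cells and 100% = wells with medium but no cells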
# CSC inhib: cancer stem cell viability inhibitors, primary screen, luminescence; AID 2717, 2010; cancer stem cell-like cells viability; 300,000 tested, 1.1% active; inhibition, % at 7.5 µM; in the data active = inhibition above about 75%; tested in HMLE shEcad cells
# Mdm2-MdmX inh: inhibitors of human Mdm2-MdmX association, primary screen, cell-based, luminescence, split luciferase, SaOS-2, uHTS. SaOS-2 split-luciferase Mdm2/MdmX complementation. Protein Mdm4 (Homo sapiens) + E3 ubiquitin-protein ligase Mdm2 (Homo sapiens), …. inhibition, % at 8 µM. 330,000 tested, 3% active;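 active = inhibition of at least 50% at 8 µM in the primary screen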
# Target sequence (O15151 whole entry, looked up): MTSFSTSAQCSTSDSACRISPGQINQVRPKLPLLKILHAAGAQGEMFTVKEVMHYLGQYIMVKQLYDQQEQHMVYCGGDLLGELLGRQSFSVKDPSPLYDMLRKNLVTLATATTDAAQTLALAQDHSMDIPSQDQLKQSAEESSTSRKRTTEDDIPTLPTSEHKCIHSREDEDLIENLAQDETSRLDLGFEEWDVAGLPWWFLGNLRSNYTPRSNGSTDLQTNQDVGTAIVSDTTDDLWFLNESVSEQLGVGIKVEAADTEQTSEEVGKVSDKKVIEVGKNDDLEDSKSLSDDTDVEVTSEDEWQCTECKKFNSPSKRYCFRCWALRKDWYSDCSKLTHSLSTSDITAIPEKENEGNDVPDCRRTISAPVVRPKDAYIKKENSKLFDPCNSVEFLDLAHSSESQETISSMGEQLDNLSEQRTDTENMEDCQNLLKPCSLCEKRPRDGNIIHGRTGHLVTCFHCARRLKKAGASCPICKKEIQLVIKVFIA
# Target sequence (Q00987 whole entry, looked up): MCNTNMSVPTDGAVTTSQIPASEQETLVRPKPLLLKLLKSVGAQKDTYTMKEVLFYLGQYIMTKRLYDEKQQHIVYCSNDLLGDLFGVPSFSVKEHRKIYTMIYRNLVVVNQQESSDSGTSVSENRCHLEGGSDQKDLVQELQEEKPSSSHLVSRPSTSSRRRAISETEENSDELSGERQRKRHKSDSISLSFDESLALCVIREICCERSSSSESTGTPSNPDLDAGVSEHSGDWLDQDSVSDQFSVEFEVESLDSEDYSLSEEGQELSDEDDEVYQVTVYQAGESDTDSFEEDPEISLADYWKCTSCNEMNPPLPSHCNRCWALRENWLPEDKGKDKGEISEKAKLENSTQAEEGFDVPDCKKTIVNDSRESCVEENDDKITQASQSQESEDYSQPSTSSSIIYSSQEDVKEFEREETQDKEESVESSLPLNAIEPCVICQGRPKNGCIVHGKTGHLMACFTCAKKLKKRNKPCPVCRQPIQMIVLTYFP
# Gli antag conf: Gli-SUFU pathway antagonists, confirmation, single concentration, luciferase luminescence, Sufu-KO-LIGHT cells; shares compounds with Gli-Sufu block; Gli luciferase reporter; inhibition, % at 5 µM; 2,500 tested, 40% active;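 active = mean inhibition at 5 µM reaching about 45%, limit read from the data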;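 note: plate controls were DMSO-treated cells for no effect and wells lacking cells for full effect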
# Gli cytotox: cytotoxicity in Sufu-KO-LIGHT cells, confirmation, cytotoxicity control for Gli-SUFU antagonist project, cell-based, ATP luminescence, single concentration. shares compounds with Gli-Sufu block. cytotoxicity, % at 5 µM. 2,500 tested, 32% active. AID 651994, 2013;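 active = mean cytotoxicity at 5 µM above about 25%, limit read from the data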;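 note: cells exposed to compound overnight for roughly 16 to 18 hours; plate controls were DMSO wells with cells for no effect and medium without cells for full effect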
# Wnt3a counter: Wnt3a reporter signal inhibition, confirmation, counter-screen for Gli-SUFU antagonist project, Wnt-LIGHT cells, luminescence, single concentration; shares compounds with Gli-Sufu block; Wnt3a-driven luciferase reporter; inhibition, % at 6.25 µM; 2,500 tested, 20% active; AID 651995, 2013;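 active = mean inhibition above about 25%, limit read from the data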
# Starred values were filed as active, the others as inactive; . = no result given.
SMILES,Shn3 inh set2,Beta cell apopt,PAX8 reporter,Gli-Sufu block,CSC inhib,Mdm2-MdmX inh,Gli antag conf,Gli cytotox,Wnt3a counter
O=C(C[C@H]1CC[C@H]2[C@@H](COC[C@H](O)CN2Cc2nccs2)O1)NCc1ccc(F)cc1,.,.,3,.,.,.,.,.,.
CCOC(=O)c1ccc(NC(=O)Nc2ccc(F)cc2)cc1,4,6,-47,-27,19,-6,.,.,.
Cc1ccc(S(=O)(=O)CC2CSc3nc4ccccc4n32)cc1 (stereo not drawn),90*,92*,.,72*,6,-19,70*,18,47*
Cc1cc(C)c(C)c(S(=O)(=O)N2CCN(c3ncnc4ccccc34)CC2)c1C,86*,104*,53,53,34,29,71*,20,12
C[C@@H]1CN([C@@H](C)CO)C(=O)c2cc(NC(=O)CCCN(C)C)ccc2O[C@@H](C)CCCCO[C@@H]1CN(C)S(=O)(=O)c1ccccc1,.,.,-13,.,.,.,.,.,.
C[C@@H]1CN([C@H](C)CO)C(=O)c2cccc(NC(=O)Nc3cccc4ccccc34)c2O[C@@H]1CN(C)C,.,.,-4,.,.,.,.,.,.
C=C[C@@H](COC(C)=O)N(Cc1ccccc1[N+](=O)[O-])S(=O)(=O)c1ccc(Br)cc1,.,.,-10,.,.,.,.,.,.
O=C(NNc1nc(-c2ccccc2)cs1)c1ccccc1,-20,-6,.,-12,-9,2,.,.,.
COc1cc(CCNC(=O)c2ccccc2NC(=O)C2=C(C)OCCS2)cc(OC)c1OC,17,1,10,99*,0,4,18,-1,12
CC(=O)Nc1ccc(N2C(=O)CSC2c2c(F)cccc2Cl)cc1 (stereo not drawn),6,-18,.,52,3,1,9,13,-15
O=C(CCC(=O)c1ccccc1)Nc1ccc(C(=O)O)cc1,-6,-10,-14,99*,15,7,19,7,6
O=C(c1cnc(N2CCN(c3ccccn3)CC2)c2ccccc12)N1CCN(c2cccc(Cl)c2)CC1,84,75*,-8,65*,45,45,54*,36*,-3
CCCNC(=O)[C@H]1[C@H](CO)[C@H]2Cn3c(ccc(/C=C/c4ccccc4)c3=O)[C@@H]1N2C(C)=O,.,.,5,.,.,.,.,.,.
Cc1cc(-c2ccccc2)cc(-c2ccccc2)[n+]1C,76,10,3,65*,-10,16,70*,27*,20
O=C(C[C@@H]1C=C[C@@H](NS(=O)(=O)c2ccc(F)cc2)[C@@H](CO)O1)N1CCC(Cc2ccccc2)CC1,.,.,15,.,.,.,.,.,.
COc1cc(OC)cc(C(=O)NC(=S)NNC(=O)[C@H]2C[C@@H]2c2ccccc2)c1,20,4,-31,1,26,-3,.,.,.
Cc1ccc(S(=O)(=O)N(C)C[C@@H]2Oc3ccc(NC(=O)Cc4ccccc4)cc3C(=O)N([C@H](C)CO)C[C@@H]2C)cc1,.,.,-3,.,.,.,.,.,.
COc1ccccc1CNS(=O)(=O)c1ccc(-c2cc(C)no2)cc1,19,22,15,51,66,38,43,57*,-54
Cc1nn(Cc2ccc(Cl)cc2)c(C)c1NC(=O)Cn1nc([N+](=O)[O-])c(Cl)c1C,5,.,.,51,-16,36,10,8,12
CCC(=O)N1C[C@@H](C)[C@H](OC)CN(C)C(=O)c2ccc(NC(=O)C3CCOCC3)cc2OC[C@H]1C,.,.,-11,.,.,.,.,.,.
CCOc1ccc(-n2c(-c3ccccc3)c[n+]3c2CCC3)cc1,84*,104*,82*,85*,-5,39,88*,33*,41*
COc1ccc(CC(=O)Nc2ccncc2Cl)cc1,84,102*,17,66*,8,10,54*,26*,31*
CCn1nc(NC(=O)Cc2ccc(OC)cc2)c2cc3cccc(C)c3nc21,-4,1,-16,0,7,4,.,.,.
O=C(N/N=C/c1ccccn1)c1[nH]c2ccc([N+](=O)[O-])cc2c1-c1ccccc1,31,13,8,56*,51,21,22,17,-69
Cc1ccc(C)c(NC(=O)C2CCN(S(=O)(=O)c3ccc4c(c3)NC(=O)CO4)CC2)c1,8,0,12,60*,2,13,18,11,-32

# Compound activity (PubChem BioAssay)
